# Screening data from PubChem BioAssay.
# A selection: hits, their analogues and other compounds. The true share with any hit is near 3.4%.
# TEAD-YAP inh – TEAD-YAP interaction inhibition, primary screen, TEAD-YAP interaction inhibitor project, luminescence, HEK-TIYL cells | AID 1259422, 2018 | inhibition, % at 9.12 µM | TEAD-Gal4/YAP UAS-luciferase luminescence | 1.4% of 640,000 active; in the data active = inhibition above about 32%
# GPR151 ag – activators of human GPR151, primary screen, cell-based, PathHunter beta-arrestin, luminescence | AID 1508602, 2020 | G-protein coupled receptor 151 (Homo sapiens), Q8TDV0 | activation, % at 11.2 µM | 1% of 650,000 active | PathHunter beta-arrestin GPR151 cells; in the data active = activation above about 4.9%
# MITF inh – MITF inhibitors, primary screen, biochemical, AlphaScreen, human; Microphthalmia-associated transcription factor (Homo sapiens), O75030; AlphaScreen MITF homodimerization, bead proximity signal; inhibition, % at 2.6 µM; 0.91% of 650,000 active; in the data active = inhibition above about 50%
# FBW7 activator – FBW7 E3 ligase activators, primary screen, biochemical, AlphaScreen, human. 0.13% of 650,000 active. AID 1259310, 2017. F-box/WD repeat-containing protein 7 (Homo sapiens), Q969H0. AlphaScreen FBW7–phospho-cyclin E peptide binding, activator screen. normalized activity (activation), % at 26.1 µM; in the data active = normalized activity above about 1.9%;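 note: purified mutant Fbw7 with reduced substrate affinity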
# Target sequence (Q969H0 whole entry, looked up): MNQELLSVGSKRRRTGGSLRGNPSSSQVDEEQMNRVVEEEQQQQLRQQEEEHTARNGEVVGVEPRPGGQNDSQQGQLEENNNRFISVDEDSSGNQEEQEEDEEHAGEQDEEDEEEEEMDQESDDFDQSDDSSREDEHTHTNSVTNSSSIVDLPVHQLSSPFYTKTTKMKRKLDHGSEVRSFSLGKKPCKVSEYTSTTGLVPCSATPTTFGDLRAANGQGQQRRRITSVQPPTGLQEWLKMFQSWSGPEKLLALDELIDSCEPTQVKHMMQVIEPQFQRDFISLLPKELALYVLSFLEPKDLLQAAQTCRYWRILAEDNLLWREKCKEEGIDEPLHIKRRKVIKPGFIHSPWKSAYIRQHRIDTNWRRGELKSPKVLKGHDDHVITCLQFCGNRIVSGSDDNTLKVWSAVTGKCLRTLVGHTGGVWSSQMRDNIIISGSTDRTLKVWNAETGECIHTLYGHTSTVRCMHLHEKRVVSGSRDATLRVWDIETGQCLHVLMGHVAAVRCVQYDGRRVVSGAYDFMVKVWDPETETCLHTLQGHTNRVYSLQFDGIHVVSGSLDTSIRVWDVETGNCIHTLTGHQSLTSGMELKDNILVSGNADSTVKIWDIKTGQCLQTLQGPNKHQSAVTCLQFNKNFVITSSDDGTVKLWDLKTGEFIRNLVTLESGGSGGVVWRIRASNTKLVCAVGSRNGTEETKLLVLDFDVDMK
# GPR151 conf act – GPR151 activators, triplicate retest, confirmation, cell-based, PathHunter beta-arrestin, luminescence | shares compounds with GPR151 ag | GPR151 PathHunter beta-arrestin cells, 90 min; % of EA-reagent control over plate median | activation, % at 11.2 µM | 6,700 tested, under 10 active | AID 1508609, 2020;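 active = mean percent activation across replicates above the confirmation screen cutoff of 4.91%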
# GPR119 ag – GPR119 activators in beta-arrestin cells, counter-screen for GPR151 activator project, cell-based, PathHunter beta-arrestin, luminescence, triplicate; shares compounds with GPR151 ag; 0.3% of 6,700 active; AID 1508611, 2020; activation, % at 11.2 µM; 90 min; 0 = compound-well median, 100 = enzyme-acceptor control;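 active = mean percent activation in the counterscreen above 29.09%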;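 note: counterscreen on off-target GPR119 to flag nonselective hits from the GPR151 activator screen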
# A number is an active result; n = inactive; x = no result given; ! = a repeat was not active.
SMILES,TEAD-YAP inh,GPR151 ag,MITF inh,FBW7 activator,GPR151 conf act,GPR119 ag
O=C(C1CCCCC1)N1CCCC(c2nnc(-c3cccs3)o2)C1 (stereo unspecified),n,n,n,n,x,x
CCCCCCCCCCCCCCCCCCOC[C@H](COP(=O)(O)OCC[N+](C)(C)C)OC(C)=O,x,5.2,n,x,n,n
COc1cccc(CC2=NOC(C(=O)NCC(C)(C)CO)C2)c1 (stereo unspecified),n,n,n,n,x,x
CC(C)N(C)C(=O)C1CC(=O)c2sc(NC(=O)c3ccccc3)nc2C1 (stereo unspecified),n,6.4,n,n,n,n
CC(C)n1cnc2c(NCc3ccccc3)nc(Nc3cccc(N(C)C)c3)nc21,n,n,n,n,x,x
COc1cccc(C(=O)Nc2cc(C(C)(C)C)ccc2C(C)=O)c1,n,5.2,n,n,n,n
Cc1sc(NC(=O)c2ccc(N3CCCCC3)c([N+](=O)[O-])c2)c(C#N)c1C,n,12.5,n,n,n,n
Cc1cccn2c(CN(C)CCC3CCOCC3)c(C(=O)N(C)CCc3ccccc3)nc12,n,6.2,n,n,n,n
Cc1cc(C(=O)N2C=CC(C(F)(F)F)=NCC2)nn1C,n,5.0,n,n,n,n
COc1ccc([N+](=O)[O-])cc1NC(=O)/C=C/c1ccc(F)cc1,n,8.8,n,n,n,n
NCC(=O)NCC(=O)OCc1ccccc1,n,7.5,n,n,n,n
O=C1NC(c2cccnc2)C(C(=O)c2cccs2)=C1O (stereo unspecified),n,6.1,n,n,n,n
O=C1CCCN1CCCNc1nc2nonc2nc1N1CCSCC1,n,n,n,n,x,x
O=C(c1cscn1)N1C2CCC1CC(c1ccc(F)cc1)C2 (stereo unspecified),n,n,n,n,x,x
COc1ccc(NC(=O)COc2cccc(C)c2C)cc1,n,7.5,n,n,n,n
CCOc1ccc(/C=C/C(=O)Nc2cc([N+](=O)[O-])ccc2C)cc1OC,n,6.5,n,n,n,n
COc1cccc(COC(=O)Nc2ccc(-c3cn[nH]c3)cc2OCCN(C)C)c1,n,n,n,n,x,x
Cc1cc(C)nc(N2CC(=O)N(C)C2=N)n1,n,5.5,n,n,n,n
Cc1ccc(-c2nc(CS(=O)CC(=O)N3CC(C)CC(C)C3)c(C)o2)cc1 (stereo unspecified),n,n,n,n,x,x
Cc1cc(C2C(C#N)=C(N)N(c3ccc(Br)cc3)C3=C2C(=O)CC(C)(C)C3)c(C)s1 (stereo unspecified),n,n,n,n,x,x
O=C1CCCN1CCn1cnc2c(NCc3nc4ccccc4[nH]3)nc(Nc3ccncn3)nc21,n,n,n,n,x,x
CC(C)(C)c1ccc(OCCN2C(=O)C(=O)c3ccccc32)cc1,n,5.4,n,n,n,n
CC(C)(C)C(=O)N1CCc2nc3ccccn3c(=O)c2C1,n,6.8,n,n,n,n
COC(=O)c1c(NC(=O)c2cc([N+](=O)[O-])cc([N+](=O)[O-])c2)c(C#N)c(C)n1C,n,n,n,n,x,x
CC(C)(C)c1ccc(C(=O)COC(=O)c2cc[n+]([O-])cc2)cc1,n,n,n,n,x,x
SMILES,TEAD-YAP inh,GPR151 ag,MITF inh,FBW7 activator,GPR151 conf act,GPR119 ag
CC(C)=NNC(=O)c1ccc(Cl)cc1,n,12,n,n,n,n
O=C(Nc1nnc(SCc2cccc(F)c2)s1)C1CC1,n,12.1,n,n,n,n
CCCCCCCC/C=C\CCCCCC(=O)O,x,8.7,n,x,n,n
CCOC(=O)c1cccc(Nc2c(-c3ccc(C)c(C)c3)c(=O)c2=O)c1,n,11.6,n,n,n,n
Clc1cc(N2CCN(c3ccc4c(c3)OCO4)CC2)ncn1,n,n,n,n,x,x
COc1ccc(C(C)=O)cc1CN(C)C,n,6.6,n,n,n,n
Cc1sc2ncnc(NCc3ccncc3)c2c1C,n,n,n,n,x,x
CCOC(=O)N1CCN(C(=O)Nc2ccc(Cl)cc2Cl)CC1,n,5.1,n,n,n,n
CCOc1ccc(C(=O)N2CCc3cc(OC)c(OC)cc3C2COc2ccc(C(=O)OC)cc2)cc1OCC (stereo unspecified),n,20.2,n,n,n,n
CC(C)(S)C(=O)N[C@@H](CS)C(=O)O,n,n,n,n,x,x
COc1ccc(-c2nnc(SCC(=O)Nc3ccc(N4CCOCC4)cc3)o2)cc1,n,6.1,n,n,n,n
O=C1OC(OC(=O)c2ccccc2)C(Nc2ccccc2)=C1Cl (stereo unspecified),n,n,n,n,x,x
O=C(Nc1nnc(COc2ccccc2)o1)c1cc(Br)ccc1Cl,n,4.9,n,n,n,n
COc1ccc(OC)c(-c2c3cc(O)c(=O)cc-3oc3cc(O)c(O)cc23)c1,n,5.0,107,n,n,n
Cc1nc(N2CCN(C)CC2)c2c(C)c(C(=O)N3CCC(Cc4ccccc4)CC3)sc2n1,n,7.1,n,n,n,n
c1nc(N2CCOCC2)c2sc3nc(N4CCCCC4)c4c(c3c2n1)CCCC4,n,n,n,n,x,x
CC(=O)C1C2=C(CC(C)(C)CC2=O)OC2=C1C(=O)CC(C)(C)C2,n,6.7,n,n,n,n
N#CC1=C(N)Oc2n[nH]c(-c3ccc(Cl)c(Cl)c3)c2C1c1ccccc1F (stereo unspecified),n,n,n,n,x,x
CN(C(=O)COc1ccccc1F)c1ccccc1,n,n,n,n,x,x
CN1C(=N)N(c2nc(N(C)C)nc(N(C)C)n2)CC1=O,n,n,n,n,x,x
COc1ccc(CCn2c(=S)[nH]c3ccsc3c2=O)cc1OC,n,5.4,n,n,n,n
COC(=O)c1cccc([N+](=O)[O-])c1C(=O)OCC(=O)c1ccc(Br)cc1,n,n,n,n,x,x
Cc1ccc(-c2nnc(Nc3ccc(Br)cc3)c3ccccc23)cc1S(=O)(=O)N1CCOCC1,n,5.0,n,n,n,n
Cc1ccc(S(=O)(=O)N/N=C/c2c[nH]c3ccc(Br)cc23)cc1[N+](=O)[O-],n,n,n,n,x,x
N#CC1=C(S)N(c2ccccc2)C(c2cccs2)NC1=O (stereo unspecified),n,6.9,n,n,n,n
